# This is one part of a sample in which hits are shown more often than they occur.
# ST2 IL33 inh: IL1RL1 inhibition. AID 1259354. 78,000 compounds, 2.3% hits. AlphaLISA ST2-Fc/biotin-IL-33 interaction, 1 h. inhibition, % for hits at 17 µM. Q01638; in the data active means inhibition above about 30%
# Target sequence (Q01638 whole entry, looked up): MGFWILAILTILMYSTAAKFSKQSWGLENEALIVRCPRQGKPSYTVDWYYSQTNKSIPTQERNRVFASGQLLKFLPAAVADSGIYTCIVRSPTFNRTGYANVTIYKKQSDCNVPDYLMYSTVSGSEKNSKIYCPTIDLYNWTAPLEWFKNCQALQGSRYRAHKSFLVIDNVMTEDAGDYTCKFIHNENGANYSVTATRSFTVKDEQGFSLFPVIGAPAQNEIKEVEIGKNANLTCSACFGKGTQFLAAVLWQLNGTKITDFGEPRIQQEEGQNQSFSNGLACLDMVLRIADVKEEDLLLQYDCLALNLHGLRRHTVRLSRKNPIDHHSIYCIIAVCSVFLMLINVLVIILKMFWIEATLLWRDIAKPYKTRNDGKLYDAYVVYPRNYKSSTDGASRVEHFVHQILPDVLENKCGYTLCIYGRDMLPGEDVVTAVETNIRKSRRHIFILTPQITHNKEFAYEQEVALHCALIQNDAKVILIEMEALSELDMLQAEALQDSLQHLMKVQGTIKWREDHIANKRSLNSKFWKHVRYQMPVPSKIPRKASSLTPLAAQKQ
# Active calls of the source: *; i = inactive.
SMILES,ST2 IL33 inh
COc1ccc(OC)c(/C=C2\N=C(c3cccs3)OC2=O)c1,i
Cc1cccc(C(=O)Nc2ccc(C)c(OCc3cc(=O)n4cccc(C)c4n3)c2)c1,33.0%*
CCCC(=O)Nc1cc(C(=O)NCCC2CCCN2C)ccc1C (stereo not drawn),i
Cc1cc2c3c([nH]c2cc1S(=O)(=O)NCCc1ccc(S(N)(=O)=O)cc1)CC(C)(C)CC3=O,i
c1cnc(-c2cc(NCc3cccnc3)nc3[nH]ccc23)nc1,35.0%*
Cc1cc(Cl)ccc1-c1ccc(C=O)o1,i
Nc1ccc(Br)cc1-c1nc2ccccc2[nH]c1=O,i
Cc1ccccc1-n1c(N)c(C#N)c2nc3ccccc3nc21,30.0%*
Cc1cc(C)c(S(=O)(=O)NCc2ccc(C(=O)O)cc2)c(C)c1,i
CCOc1ccc(NC2=CC(=NS(=O)(=O)c3ccccc3)c3ccccc3C2=O)cc1,77.0%*
COc1ccc(CCNC(=O)C2(C)CCC(=O)N2Cc2ccc(F)cc2)cc1OC (stereo not drawn),i
COc1ccccc1NC(=O)C1=C(C)Nc2ncnn2C1c1ccc([N+](=O)[O-])cc1 (stereo not drawn),i
COc1ccc(NC(=O)c2oc3ccccc3c2NC(=O)c2cccs2)cc1,i
CCn1c(=O)n(-c2ccc(C)c(C)c2)c2nc(-c3ccccc3F)nc(C(N)=O)c21,i
CCc1cccc(OCCOCCN2CCCC2)c1,i
Cc1ccccc1C(=O)Nc1ccc(Br)cc1,i
O=C(Nc1cccc(N2CCCS2(=O)=O)c1)c1ccc(Br)o1,i
COc1ccccc1OCCOc1cccc(Cl)c1,i
CCOc1ccc(/C=C2/OC(=O)c3c2cc(C)[nH]c3=O)cc1OC,51.0%*
Cn1c(=O)n(C)c2cc(N=Cc3cc(Br)ccc3O)ccc21,31.0%*
OC(/C=C/CN1CCCCC1)(c1ccccc1)c1ccccc1,i
O=C(COc1ccccc1[N+](=O)[O-])Nc1cc(Cl)c(Cl)cc1Cl,i
O=C(O)c1cccc(N=Cc2cccc([N+](=O)[O-])c2O)c1,i
Fc1ccccc1OCCCOc1ccccc1F,i
O=C(Nc1ccccc1F)c1cc2c(=O)n3ccccc3nc2s1,i
SMILES,ST2 IL33 inh
CCCCSc1nnc2c(n1)OC(c1ccccn1)Nc1ccccc1-2 (stereo not drawn),i
Cc1cccc(NC(=O)C(O)c2ccccc2)c1 (stereo not drawn),i
O=C(Cc1ccccc1)NC(Nc1ccc(Cl)cc1)C(Cl)(Cl)Cl (stereo not drawn),i
COC(=O)c1c(NS(=O)(=O)c2ccc(C)cc2)sc(C)c1C,i
O=C(c1ccc(CS(=O)(=O)c2ccc(Br)cc2)o1)N1CCCCC1,i
O=C(Cc1ccc(F)cc1)Nc1c(C(=O)Nc2cccc(F)c2)oc2ccccc12,93.0%*
CN=c1scc(-c2ccc(Cl)cc2)n1C,i
Cc1cc(C)cc(NC(=O)c2cc3c(=O)n4cccc(C)c4nc3n2C)c1,i
CN1CCN(Cc2ccc(S(C)(=O)=O)cc2)CC1C(=O)O (stereo not drawn),i
Fc1ccc(NC2CCCN(Cc3cccc4ncccc34)C2)cc1 (stereo not drawn),i
CCCNC(=O)c1sc2c(Cl)c(OC)ccc2c1Cl,53.0%*
COc1ccc([C@H]2NCC[C@@]3(O)CCCC[C@H]23)cc1OC,i
CC1=C[C@@H](CNS(=O)(=O)c2cccc(C#N)c2)[C@H](C(C)C)C[C@H]1CC(=O)Nc1ccccn1,i
Cc1cccc(CN(Cc2ccccc2)C(=O)c2cnc(N)nc2C)n1,i
COc1cc(C2Nc3ccccc3NC3=C2C(=O)CC(c2ccccc2)C3)ccc1OC(C)=O (stereo not drawn),i
COCCCN1C(=O)N(Cc2ccccc2)C(=O)C12CCN(Cc1c(F)cccc1Cl)CC2,32.0%*
Cc1nn(C(=O)c2ccco2)c(C)c1Sc1ccccc1,i
O=C1CCCC2=C1C(c1ccc(Cl)cc1)n1nc(SCc3ccccc3)nc1N2 (stereo not drawn),i
Cc1cc(C)c(C(=O)c2ccccc2)c(=O)[nH]1,i
O=C(NC1CCCCCCC1)c1ccc2nc3cc(Cl)ccc3c(=O)n2c1,i
O=C(c1ccc(F)cc1)N1CCN=C1SCc1c(F)cccc1Cl,i
Cc1cc([N+](=O)[O-])ccc1NC(=O)CC(C)c1ccccc1 (stereo not drawn),i
COC(=O)c1cc2n(n1)CCCN(C(=O)c1c(C)[nH]c(C(C)=O)c1C)C2,i
COc1ccc(NC(=O)c2cccc(Oc3ccc(C(F)(F)F)cc3[N+](=O)[O-])c2)cc1,i
COCc1cc(C)nc(SCC(=O)c2ccc(C)cc2C)c1C#N,i
COc1ccccc1/C=C1/C(=O)N(c2ccccc2)N=C1C,i
